Measurements from PubChem BioAssay (NCI).
About 83,000 compounds went through this panel and 20% of them were active in at least one assay; those are over-represented in the sample as a whole.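 Note: values are percent growth. 100 is the growth of untreated cells, values between 100 and 0 indicate rising inhibition; between -100 and 0 indicates cell death.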 Activity calls are given as the source filed them. Rule for the calls: active = growth percent below 10; inactive = the rest.

Key:
Test in all cases: NCI-60 one-dose screen, 48 h (100 = growth as untreated, 0 = no growth, -100 = all killed)
Settings in all cases: 10 µM unless noted
HCT-15 colon = test system: HCT-15 colon
HT29 colon = test system: HT29 colon
SNB-75 CNS = test system: SNB-75 CNS
SNB-19 CNS = test system: SNB-19 CNS
U251 CNS = test system: U251 CNS
SK-MEL-5 melanoma = test system: SK-MEL-5 melanoma
UACC-62 melanoma = test system: UACC-62 melanoma
LOX IMVI melanoma = test system: LOX IMVI melanoma
SK-MEL-28 melanoma = test system: SK-MEL-28 melanoma
EKVX NSCLC = test system: EKVX NSCLC
SN12C renal = test system: SN12C renal
UO-31 renal = test system: UO-31 renal
TK-10 renal = test system: TK-10 renal
ACHN renal = test system: ACHN renal
CAKI-1 renal = test system: CAKI-1 renal
A498 renal = test system: A498 renal
CCRF-CEM leukemia = test system: CCRF-CEM leukemia
MOLT-4 leukemia = test system: MOLT-4 leukemia
SK-MEL-2 melanoma = test system: SK-MEL-2 melanoma
PC-3 prostate = test system: PC-3 prostate

Measured: growth

Cc1ccc2c(c1)C(=O)/C(=C/c1cccc(OCC(=O)c3ccc(Cl)cc3)c1)CS2
active: CCRF-CEM leukemia -2.6%
inactive: HCT-15 colon 81.3% | HT29 colon 87.9% | SNB-75 CNS 87.6% | SNB-19 CNS 93.9% | U251 CNS 89.7% | SK-MEL-5 melanoma 85.1% | UACC-62 melanoma 76.2% | LOX IMVI melanoma 75.3% | SK-MEL-28 melanoma 123% | EKVX NSCLC 91.9% | SN12C renal 88.4% | UO-31 renal 71.2% | TK-10 renal 93% | ACHN renal 99.6% | CAKI-1 renal 89.2% | A498 renal 80.4% | MOLT-4 leukemia 19.1%

O=C(Nc1cccc2[nH]c(C(F)(F)F)nc12)c1ccc(-n2cnnn2)cc1
inactive: HCT-15 colon 99.1% | HT29 colon 111% | SNB-75 CNS 100% | SNB-19 CNS 94% | U251 CNS 94.4% | SK-MEL-5 melanoma 87.2% | UACC-62 melanoma 34.3% | LOX IMVI melanoma 102% | SK-MEL-28 melanoma 120% | SN12C renal 108% | UO-31 renal 75.9% | TK-10 renal 108% | ACHN renal 99.5% | CAKI-1 renal 95.4% | A498 renal 83.1% | CCRF-CEM leukemia 28.6% | MOLT-4 leukemia 32.4%

N#Cc1cnn(-c2nc3c(Cl)cccc3s2)c1N
inactive: HCT-15 colon 91.8% | HT29 colon 84.8% | SNB-75 CNS 77.7% | SNB-19 CNS 94.8% | U251 CNS 88% | SK-MEL-5 melanoma 90.8% | UACC-62 melanoma 89.2% | LOX IMVI melanoma 81.4% | SK-MEL-28 melanoma 102% | SN12C renal 88.5% | UO-31 renal 83.2% | TK-10 renal 92.7% | ACHN renal 67.4% | CAKI-1 renal 82.8% | A498 renal 97.1% | CCRF-CEM leukemia 91.1% | MOLT-4 leukemia 92.4%

COc1ccc(C(=S)N2CCN(c3cccc(Cl)c3)CC2)cc1
inactive: HCT-15 colon 108% | HT29 colon 101% | SNB-75 CNS 93.2% | SNB-19 CNS 101% | U251 CNS 112% | SK-MEL-5 melanoma 130% | UACC-62 melanoma 85.2% | LOX IMVI melanoma 103% | SK-MEL-28 melanoma 103% | EKVX NSCLC 93.2% | SN12C renal 103% | UO-31 renal 83.2% | TK-10 renal 94% | ACHN renal 109% | A498 renal 106% | MOLT-4 leukemia 108%

Cn1c(NCCc2ccc(O)c(O)c2)nc2c1c(=O)n(Cc1ccc(Cl)c(Cl)c1)c(=O)n2C
inactive: HCT-15 colon 45.7% | HT29 colon 94.4% | SNB-75 CNS 56.1% | SNB-19 CNS 84.3% | U251 CNS 77.9% | SK-MEL-5 melanoma 65.4% | UACC-62 melanoma 73.9% | SK-MEL-28 melanoma 77.3% | SK-MEL-2 melanoma 91.2% | EKVX NSCLC 81.2% | SN12C renal 71.5% | UO-31 renal 34% | TK-10 renal 65.9% | ACHN renal 41.8% | CAKI-1 renal 62.8% | A498 renal 98.4% | CCRF-CEM leukemia 17.8% | MOLT-4 leukemia 11.8%

COC(=O)c1ccc2oc(NC(=O)c3ccc(Nc4ccc([N+](=O)[O-])cc4C)c([N+](=O)[O-])c3)nc2c1
inactive: HCT-15 colon 104% | HT29 colon 96.8% | SNB-75 CNS 97.5% | SNB-19 CNS 99% | U251 CNS 101% | SK-MEL-5 melanoma 93.6% | UACC-62 melanoma 100% | LOX IMVI melanoma 99.7% | SK-MEL-28 melanoma 108% | EKVX NSCLC 79.9% | SN12C renal 97.2% | UO-31 renal 90.7% | TK-10 renal 100% | ACHN renal 104% | CAKI-1 renal 89.5% | A498 renal 108% | CCRF-CEM leukemia 107% | MOLT-4 leukemia 105%

Oc1cccc(-c2nc(N3CCOCC3)c3c4c(sc3n2)CCCC4)c1
active: SNB-75 CNS 7.14%
inactive: HCT-15 colon 49.1% | HT29 colon 94.7% | SNB-19 CNS 62.3% | U251 CNS 52.7% | SK-MEL-5 melanoma 46.6% | UACC-62 melanoma 43.8% | SK-MEL-28 melanoma 57.8% | SK-MEL-2 melanoma 71.3% | EKVX NSCLC 34.4% | SN12C renal 38.8% | UO-31 renal 13.1% | TK-10 renal 70.6% | ACHN renal 38.3% | CAKI-1 renal 69.8% | A498 renal 114% | CCRF-CEM leukemia 60.5% | MOLT-4 leukemia 24%

CN1CCN(c2ccc(Nc3c4ccccc4nc4ccccc34)cc2)CC1
inactive: HCT-15 colon 99.3% | HT29 colon 103% | SNB-75 CNS 96.8% | SNB-19 CNS 107% | U251 CNS 99.8% | SK-MEL-5 melanoma 102% | UACC-62 melanoma 109% | LOX IMVI melanoma 105% | SK-MEL-28 melanoma 109% | SK-MEL-2 melanoma 106% | SN12C renal 102% | UO-31 renal 97.5% | TK-10 renal 102% | ACHN renal 102% | CAKI-1 renal 107% | A498 renal 112% | CCRF-CEM leukemia 105% | MOLT-4 leukemia 97.5%

COC(=O)[C@]12CCC(C)(C)C[C@H]1[C@H]1C(=O)C[C@@H]3[C@@]4(C)c5c([nH]c6ccccc6c5=O)C(C)(C)[C@@H]4CC[C@@]3(C)[C@]1(C)CC2
inactive: HCT-15 colon 46.5% | HT29 colon 45.4% | SNB-75 CNS 65% | SNB-19 CNS 75.3% | PC-3 prostate 36.6% | SK-MEL-5 melanoma 12.4% | UACC-62 melanoma 54.5% | LOX IMVI melanoma 58.3% | SK-MEL-28 melanoma 68% | SK-MEL-2 melanoma 75.5% | EKVX NSCLC 52.4% | SN12C renal 70% | UO-31 renal 67.2% | TK-10 renal 84.7% | ACHN renal 53% | CAKI-1 renal 50.7% | A498 renal 69% | CCRF-CEM leukemia 59.5% | MOLT-4 leukemia 43.5%

COc1cc(/C=C/C(=O)c2c(C)oc3nc[nH]c(=O)c23)cc(OC)c1OC
inactive: HCT-15 colon 49.3% | HT29 colon 90.7% | SNB-75 CNS 78% | SNB-19 CNS 93.6% | PC-3 prostate 83.4% | SK-MEL-5 melanoma 89.9% | UACC-62 melanoma 87% | LOX IMVI melanoma 66.2% | SK-MEL-28 melanoma 93.9% | SK-MEL-2 melanoma 82.5% | EKVX NSCLC 61.9% | SN12C renal 79.8% | UO-31 renal 63.2% | TK-10 renal 151% | ACHN renal 74.7% | CAKI-1 renal 72.7% | A498 renal 93.4% | CCRF-CEM leukemia 34% | MOLT-4 leukemia 68.4%

COc1cccc(-c2nc3sccn3c2-c2ccnc(NCCCNS(=O)(=O)c3c(Cl)cccc3Cl)c2)c1
inactive: HCT-15 colon 37.7% | HT29 colon 48.4% | SNB-75 CNS 73% | SNB-19 CNS 78.7% | PC-3 prostate 35.1% | SK-MEL-5 melanoma 22.8% | UACC-62 melanoma 25.7% | LOX IMVI melanoma 54.1% | SK-MEL-28 melanoma 90.1% | SK-MEL-2 melanoma 67.5% | EKVX NSCLC 58.7% | SN12C renal 60.9% | UO-31 renal 32.4% | TK-10 renal 100% | ACHN renal 49.9% | CAKI-1 renal 44.1% | A498 renal 71.3% | CCRF-CEM leukemia 31.9% | MOLT-4 leukemia 28.9%

C=C(C)[C@@H]1CC[C@]2(C(N)=O)CC[C@]3(C)[C@H](CC[C@@H]4[C@@]5(C)C/C(=C/c6ccco6)C(=O)C(C)(C)[C@@H]5CC[C@]43C)[C@@H]12
inactive: HCT-15 colon 86.9% | HT29 colon 98.5% | SNB-75 CNS 89.5% | SNB-19 CNS 94.5% | PC-3 prostate 75.7% | SK-MEL-5 melanoma 96.5% | UACC-62 melanoma 80.2% | LOX IMVI melanoma 88.4% | SK-MEL-28 melanoma 99.6% | SK-MEL-2 melanoma 99.5% | EKVX NSCLC 89.8% | SN12C renal 96.1% | UO-31 renal 84.4% | TK-10 renal 105% | ACHN renal 84.4% | CAKI-1 renal 59% | A498 renal 104% | CCRF-CEM leukemia 93.4% | MOLT-4 leukemia 79.7%

COc1ccc(-c2nc3ccc(-c4nc5ccc(N6CCN(c7ccncc7)CC6)cc5[nH]4)cc3[nH]2)cc1OC
inactive: HCT-15 colon 88.7% | HT29 colon 22.6% | SNB-75 CNS 52.8% | SNB-19 CNS 40.9% | PC-3 prostate 54.8% | SK-MEL-5 melanoma 14.1% | UACC-62 melanoma 17.5% | LOX IMVI melanoma 16.9% | SK-MEL-28 melanoma 19.1% | EKVX NSCLC 69.2% | SN12C renal 45.2% | UO-31 renal 97.5% | TK-10 renal 101% | ACHN renal 91.9% | CAKI-1 renal 57.5% | A498 renal 61.4% | CCRF-CEM leukemia 21.1% | MOLT-4 leukemia 18.1%
active: SK-MEL-2 melanoma -17%

COc1cc(/C=C/C(=O)c2ccc(O)c(CN3CCN(c4cc5c(cc4F)c(=O)c(C(=O)O)cn5C4CC4)CC3)c2)cc(OC)c1OC
active: CCRF-CEM leukemia 9.83%
inactive: HCT-15 colon 19.3% | HT29 colon 10.3% | SNB-75 CNS 57.7% | SNB-19 CNS 75.7% | PC-3 prostate 47.1% | SK-MEL-5 melanoma 64% | UACC-62 melanoma 59.9% | LOX IMVI melanoma 20.7% | SK-MEL-28 melanoma 59.3% | SK-MEL-2 melanoma 66.2% | EKVX NSCLC 49.4% | SN12C renal 38.2% | UO-31 renal 47.4% | TK-10 renal 107% | ACHN renal 46.1% | CAKI-1 renal 54.7% | A498 renal 93% | MOLT-4 leukemia 33.3%

C=CC(=O)Nc1cccc(-c2nc(SC)nc(NCCN3CCOCC3)c2C#N)c1
inactive: HCT-15 colon 90.1% | HT29 colon 89.4% | SNB-75 CNS 44.8% | SNB-19 CNS 88.5% | PC-3 prostate 92.7% | SK-MEL-5 melanoma 94.9% | UACC-62 melanoma 86.7% | LOX IMVI melanoma 85.5% | SK-MEL-28 melanoma 114% | SK-MEL-2 melanoma 82.6% | EKVX NSCLC 86.5% | SN12C renal 81.2% | UO-31 renal 61.4% | TK-10 renal 134% | ACHN renal 80.8% | CAKI-1 renal 86.2% | A498 renal 78.3% | CCRF-CEM leukemia 95.6% | MOLT-4 leukemia 75.9%

O=C(N/N=C/c1c[nH]c2ccccc12)c1cc(-c2ccccc2)on1
inactive: HCT-15 colon 71.2% | HT29 colon 102% | SNB-75 CNS 67% | SNB-19 CNS 89.8% | PC-3 prostate 88% | SK-MEL-5 melanoma 91.3% | UACC-62 melanoma 62.8% | LOX IMVI melanoma 56.3% | SK-MEL-28 melanoma 106% | SK-MEL-2 melanoma 101% | EKVX NSCLC 87.9% | SN12C renal 92.3% | UO-31 renal 60.7% | TK-10 renal 125% | ACHN renal 87.6% | CAKI-1 renal 69.7% | A498 renal 78.6% | CCRF-CEM leukemia 46.1%
